LGR2 inh – inhibitors of bursicon-induced Drosophila LGR2 receptor cAMP signaling; HEK293 LGR2, CRE-luciferase, bursicon-stimulated, 4 h; inhibition, % at 9.99 µM; 380,000 compounds, 0.35% hits; AID 720647;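 active = drop in luminescence signal, shown as inhibition above about 50% in the replicate tests, limit read from the data, passing the limit was not always enough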;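 also: agonist challenge used bursicon conditioned medium at about half maximal strength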
EBV LMP1 NFkB – inhibitors of Epstein-Barr LMP1-induced NF-kappaB reporter. LMP1-induced NF-kappaB luciferase reporter cells, luminescence. inhibition, % at 12.5 µM. 350,000 compounds, 0.69% hits. AID 504558; in the data active = inhibition above about 41%;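 also: 0% = neutral control wells and 100% = reference inhibitor control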
TROY NFkB inh – inhibitors of TROY-dependent NF-kB signaling; inhibition, % at 10 µM; Q293 LMP1-TROYcd NF-kB luciferase reporter, 4 h; AID 1347056; 360,000 compounds, 0.98% hits;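 active = compounds whose plate-normalised and pattern-corrected inhibition of the luciferase reporter signal at the single screening dose is 50% or more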
MITF act – activators of MITF-driven TRPM1 promoter activity in SK-MEL-5 cells. SK-MEL-5 TRPM1-promoter luciferase, 24 h; % of positive control, neutral wells = 0. AID 588334. 300,000 compounds, 0.75% hits. activation, % at 12.5 µM;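 active = mean activation of at least 80% with every replicate also reaching 80%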;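 also: 0% = neutral control wells and 100% = parthenolide positive control wells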
TRPM1 prom inh – reduces MITF-dependent TRPM1 promoter luciferase signal; SK-MEL-5 TRPM1 promoter luciferase, 24 h; inhibition, % at 12.5 µM; 330,000 compounds, 0.83% hits;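 active = mean inhibition across replicates of 60% or more, whatever share of single replicates reaches that level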
TWEAK-Fn14 inh – inhibitors of TWEAK-Fn14 interaction signaling; 360,000 compounds, 2% hits; AID 1159606; TWEAK-stimulated Fn14 reporter cells, luciferase luminescence, 8 h; inhibition, % at 10 µM; in the data active = inhibition above about 50%
* hit, by the source's call. Rows were chosen to be rich in hits. Some 3% of all compounds tested hit in one or more screens of this group.

Screening Cc1ccc(Nc2nc(-c3cccs3)cs2)nc1 returned LGR2 inh 1, EBV LMP1 NFkB 35, TROY NFkB inh 71*, MITF act -18, TRPM1 prom inh 18 and TWEAK-Fn14 inh 75*.
For O=[N+]([O-])c1ccccc1NC(=S)N/N=C/c1ccc(O)c(O)c1 the results were LGR2 inh -41, EBV LMP1 NFkB -33, TROY NFkB inh 66*, MITF act 45, TRPM1 prom inh -37 and TWEAK-Fn14 inh 66*.
Screening COc1ccc2c(c1)CC/C(=C/c1ccncc1)C2=O returned EBV LMP1 NFkB 11, TROY NFkB inh 12, MITF act -4, TRPM1 prom inh 7 and TWEAK-Fn14 inh 17.
For CCOC(=O)c1c(NC(=O)c2ccco2)n(C2CCCCC2)c2nc3ccccc3nc12 the results were EBV LMP1 NFkB -7, TROY NFkB inh 71*, MITF act -3, TRPM1 prom inh 6 and TWEAK-Fn14 inh 88*.
CN(c1ccccc1)c1nc2ccsc2c(=O)s1 was read as LGR2 inh -69, EBV LMP1 NFkB -29, TROY NFkB inh -47, MITF act 99*, TRPM1 prom inh -99 and TWEAK-Fn14 inh -21.
Screening COc1cccc(-n2nnnc2SCC(=O)NCc2ccc3c(c2)OCO3)c1 returned LGR2 inh -7, EBV LMP1 NFkB 2, TROY NFkB inh -8, MITF act 4, TRPM1 prom inh -5 and TWEAK-Fn14 inh 81*.
Screening Cc1noc(C)c1S(=O)(=O)N(C)C[C@H]1Oc2ccc(NC(=O)CCN3CCOCC3)cc2CC(=O)N([C@@H](C)CO)C[C@H]1C returned LGR2 inh -10.
For CC(C)C[C@@H](CO)N(Cc1ccccc1)S(=O)(=O)N(Cc1ccccc1)[C@@H](CO)CC(C)C the results were EBV LMP1 NFkB -9, TROY NFkB inh 53*, MITF act -13, TRPM1 prom inh 13 and TWEAK-Fn14 inh 16.
CC(C)c1nc2sc3c(NCc4ccccc4)ncnc3c2c2c1COC(C)(C)C2 was read as EBV LMP1 NFkB 9, TROY NFkB inh 5, MITF act -3, TRPM1 prom inh 7 and TWEAK-Fn14 inh -50.
`CC(=O)N1CCCCN2[C@H](CO)[C@H](c3ccc(C#Cc4ccccc4F)cc3)[C@@H]2C1` gave LGR2 inh -6.
`Cc1noc(C)c1NC(=O)Nc1cccc2c1O[C@H](CN(C)S(=O)(=O)c1ccccc1)[C@H](C)CN([C@@H](C)CO)C2=O` gave LGR2 inh -22.
`COc1ccc(NC(=O)Nc2ccc3c(c2)[C@H]2C[C@@H](CC(=O)N4CCCCC4)O[C@H](CO)[C@H]2O3)cc1` gave LGR2 inh -1.
Screening CCN(CC(=O)c1c(N)n(C)c(=O)n(C)c1=O)c1cccc2ccccc12 returned LGR2 inh 21, EBV LMP1 NFkB -1, TROY NFkB inh 57*, MITF act -16, TRPM1 prom inh 17 and TWEAK-Fn14 inh 99*.
O=C(N[C@@H]1CC[C@H](CCNS(=O)(=O)c2ccc(F)cc2)O[C@H]1CO)c1cnccn1 was read as LGR2 inh 6.
`COc1ccc(-c2nnc(SCc3ccccc3)n2N)cc1` gave EBV LMP1 NFkB -15, TROY NFkB inh -60, MITF act 88*, TRPM1 prom inh -82 and TWEAK-Fn14 inh -22.
Screening C[C@@H]1CCCCO[C@@H](CN(C)CC2CCCCC2)[C@H](C)CN([C@H](C)CO)C(=O)c2cc(NC(=O)NC3CCCCC3)ccc2O1 returned LGR2 inh 8.
Screening CN1N=C2c3ccccc3CCC2C1c1ccc(Cl)cc1 (stereo not given) returned LGR2 inh -99, EBV LMP1 NFkB -60, TROY NFkB inh 40, TRPM1 prom inh -53 and TWEAK-Fn14 inh 54*.
For CC(C)NC(=O)Nc1ccc2c(c1)C(=O)N([C@H](C)CO)C[C@@H](C)[C@@H](CN(C)C(=O)C1CCCCC1)OCCCC[C@H](C)O2 the results were LGR2 inh 2.
Screening C[C@@H]1CCCCO[C@H](CN(C)S(=O)(=O)c2ccc(Cl)cc2)[C@@H](C)CN([C@@H](C)CO)C(=O)c2cc(NS(=O)(=O)c3cn(C)cn3)ccc2O1 returned LGR2 inh 5.
Screening COc1ccc(NC(=O)C(=O)Nc2cccc3cccnc23)cc1OC returned LGR2 inh -10, EBV LMP1 NFkB -24, TROY NFkB inh -22, TRPM1 prom inh -36 and TWEAK-Fn14 inh 105*.
Screening COc1ccc2sc3c(=O)[nH]c4ccccc4c3c2c1 returned LGR2 inh 49, EBV LMP1 NFkB 88*, TROY NFkB inh 9, MITF act -44, TRPM1 prom inh 46 and TWEAK-Fn14 inh 46.
Screening CC(=O)Nc1cccc(NC(=O)Cc2cccs2)c1 returned LGR2 inh 2, EBV LMP1 NFkB -6, TROY NFkB inh -5, MITF act 2, TRPM1 prom inh -1 and TWEAK-Fn14 inh 8.
`CCCn1c(=O)n(C)c(=O)c2c(SCC(=O)NC34CC5CC(CC(C5)C3)C4)nc(CC(C)C)nc21` gave LGR2 inh -8, EBV LMP1 NFkB -39, TROY NFkB inh -4, MITF act -63, TRPM1 prom inh 68* and TWEAK-Fn14 inh 0.
For NS(=O)(=O)c1ccc(Sc2nc3ccccc3s2)c([N+](=O)[O-])c1 the results were EBV LMP1 NFkB 70*, TROY NFkB inh 17, TRPM1 prom inh -8 and TWEAK-Fn14 inh 84*.
`Cc1cccc[n+]1CCCCCCCCCC[n+]1ccccc1C` gave LGR2 inh -4, EBV LMP1 NFkB 8, TROY NFkB inh 3, MITF act -9, TRPM1 prom inh 11 and TWEAK-Fn14 inh -12.
For CS(=O)(=O)Nc1ccc2c(c1)[C@@H]1C[C@H](CC(=O)N3CCOCC3)O[C@@H](CO)[C@@H]1O2 the results were LGR2 inh -16.
Screening Cc1ccc2nc(NC(=O)CCCC(=O)O)sc2c1 returned LGR2 inh inconclusive, EBV LMP1 NFkB 37, TROY NFkB inh 66*, MITF act -78, TRPM1 prom inh 79* and TWEAK-Fn14 inh 86*.
`COc1cccc(/C=C/C(=O)N2CCN(S(=O)(=O)c3ccccc3)CC2)c1OC` gave LGR2 inh -4, EBV LMP1 NFkB -8, TROY NFkB inh -18, MITF act 5, TRPM1 prom inh -4 and TWEAK-Fn14 inh 73*.
`CC(=O)Nc1ccc(OCC(O)Cn2c3ccccc3c3ccccc32)c(C)c1` (stereo not given) gave LGR2 inh 28, EBV LMP1 NFkB -4, TROY NFkB inh 42, MITF act -3, TRPM1 prom inh 5 and TWEAK-Fn14 inh 58*.
`CCOC(=O)c1c(N)sc(C(=O)Nc2ccc3c(c2)OCO3)c1C` gave EBV LMP1 NFkB 28, TROY NFkB inh 42, MITF act 2, TRPM1 prom inh -2 and TWEAK-Fn14 inh 79*.
